Data on 15 molecules can be found in PubChem BioAssay.

Activity calls are given as the source filed them. Unless noted, no rule for the calls is given here.

The subject of assay [1] is XIP peptide (Xip251-270) binding. In words: small-molecule binders of XIP peptide, primary screen, biochemical, small-molecule microarray, fluorescence 635/667 nm, 0.1 µg/mL protein (AID 1182). The settings on record: fluorescent protein binding, 635 nm, higher = more signal, called active from +8 up or from −8 down.
Another assay deals with XIP peptide (Xip251-270). Nature of the assay: small-molecule binders of XIP peptide, primary screen, biochemical, small-molecule microarray, fluorescence 635/667 nm, 0.5 µg/mL protein (AID 1183). The settings on record: small-molecule microarray binding, fluorescence 635 nm; higher = more signal.
The nature of assay [2]: Plasmodium falciparum growth inhibition, primary screen, strain 3D7, DAPI fluorescence, 100 nL (AID 1184).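 Also: parasites grown inside human red blood cells in medium with human serum.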 The settings on record: P. falciparum 3D7 growth, 3 d, higher = more signal.
The target of assay [3] is Homeobox protein Hox-A13 (Mus musculus) (UniProt Q62424). In words: inhibitors of HoxA13-DNA binding, primary screen, biochemical, fluorescence polarization, labeled oligonucleotide (AID 1185). The settings on record: 15 min, higher = more signal, called active from +8 up or from −8 down.
Assay [4] in a line: inhibitors of hydroxyurea-induced Chk1 phosphorylation, primary screen, imaging, HeLa, phospho-Chk1 antibody, percent positive cells (AID 1186). The settings on record: hydroxyurea-induced phospho-Chk1 immunofluorescence imaging, higher = more signal.
Assay [5] is described as follows: inhibitors of hydroxyurea-induced Chk1 phosphorylation, primary screen, imaging, HeLa, phospho-Chk1 nuclear intensity (AID 1187). The settings on record: hydroxyurea-induced phospho-Chk1 immunofluorescence imaging, higher = more signal.

Homeobox protein Hox-A13 (Mus musculus), sequence (Q62424 whole entry, looked up): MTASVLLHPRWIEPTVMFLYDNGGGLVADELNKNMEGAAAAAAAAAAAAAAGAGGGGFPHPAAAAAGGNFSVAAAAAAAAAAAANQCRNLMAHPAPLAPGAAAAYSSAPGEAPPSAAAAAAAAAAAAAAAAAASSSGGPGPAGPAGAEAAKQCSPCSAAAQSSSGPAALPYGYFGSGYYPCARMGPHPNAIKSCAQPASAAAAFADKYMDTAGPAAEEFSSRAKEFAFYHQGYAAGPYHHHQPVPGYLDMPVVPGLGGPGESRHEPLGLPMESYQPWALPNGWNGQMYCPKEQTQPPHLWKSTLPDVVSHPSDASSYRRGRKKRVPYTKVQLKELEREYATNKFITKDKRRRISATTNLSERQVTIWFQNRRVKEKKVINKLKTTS

`CC(C)(C)OC(=O)CC[C@]1(C(=O)NCCN2CCOCC2)N=C(c2ccc(OCCCO)cc2)O[C@H]1c1ccccc1`: the composite z-score is 0.471 (inactive) in assay [1] and 0.598 in the assay with XIP peptide (Xip251-270). Moreover, the z-score in assay [2] is 0.207; in assay [3], -4.62 (inactive); in assay [4], -0.103 (inactive); in assay [5], 0.201 (inactive).
Turning to `CC(C)c1ccc(NN2C(C(O)c3ccco3)C=CC3C(=O)N(c4ccccc4)C(=O)C32)cc1` (stereo not given), the composite z-score in assay [1] is 0.938 (inactive); in the assay on XIP peptide (Xip251-270), 0.849. In addition, the z-score in assay [2] was -0.107; in assay [3], -3.14 (inactive); in assay [4] it was -0.881 (inactive); in assay [5] it was -1.03 (inactive).
As to `CCOC(=O)C1=CC[C@@H](c2ccccc2C(F)(F)F)N(S(=O)(=O)c2ccc(C)cc2)C1`, the composite z-score is 0.561 (inactive) in assay [1] and 0.667 with XIP peptide (Xip251-270). Also, the z-score in assay [2] is -0.386; in assay [3], -2.64 (inactive); in assay [4], -0.155 (inactive); in assay [5] it was -0.341 (inactive).
For `COc1cc2c(cc1OC)CN(C(=O)[C@H]1[C@@H]3C(=O)O[C@@H](c4ccccc4)[C@@H](c4ccccc4)N3[C@@H](c3ccc(OCCO)cc3)[C@]13C(=O)Nc1ccc(C#CC4(O)CCCCCC4)cc13)CC2`, the composite z-score in assay [1] was 0.63 (inactive); in the assay with XIP peptide (Xip251-270) it was 0.803. The z-score is -1.88 in assay [2], 2.98 (inactive) in assay [3], -0.647 (inactive) in assay [4] and -1.2 (inactive) in assay [5].
As to `[N-]=[N+]=NCc1ccccc1C[C@@]1(C(=O)N2CCCCC2)N=C(c2ccc(OCCCO)cc2)O[C@@H]1c1ccccc1N=[N+]=[N-]`, the composite z-score is 1.25 (inactive) in assay [1] and 0.386 with XIP peptide (Xip251-270). In addition, the z-score was -2.24 in assay [2], -1.84 (inactive) in assay [3], -0.298 (inactive) in assay [4] and 0.246 (inactive) in assay [5].
For `Cc1c(NC(=O)/C(C#N)=C/C=C/c2ccccc2[N+](=O)[O-])c(=O)n(-c2ccccc2)n1C`, the composite z-score is 4.09 (inactive) in assay [1] and 0.552 with XIP peptide (Xip251-270). Further, the z-score is -0.758 in assay [2], -3.54 (inactive) in assay [3], 0.432 (inactive) in assay [4] and 0.721 (inactive) in assay [5].
Turning to `COc1ccc(NC(=O)O[C@H]2[C@H](OC(=O)Nc3ccc4c(c3)OCO4)[C@@H](OC(=O)Nc3ccc4c(c3)OCO4)[C@@H](OC)O[C@@H]2CO)cc1`, the results for the composite z-score (in assay [1]; in the assay on XIP peptide (Xip251-270)) were 1.61 (inactive) and 0.877, respectively. Moreover, the z-score was -2.04 in assay [2], -6.9 (inactive) in assay [3], -0.0538 (inactive) in assay [4] and 0.419 (inactive) in assay [5].
Regarding `CCOC(=O)C[C@H]1[C@H](OC(=O)Cc2ccc3c(c2)OCO3)[C@@H](NC(=O)C2CCCCC2)c2cc(OCCCO)ccc2N1C(=O)c1ccc2ccccc2n1`, the figures for the composite z-score (in assay [1]; in the assay on XIP peptide (Xip251-270)) were 1.35 (inactive) and 0.639, respectively. Besides, the z-score was -2.04 in assay [2], -3.76 (inactive) in assay [3], 0.404 (inactive) in assay [4] and -0.0148 (inactive) in assay [5].
As to `C=CCOC(=O)[C@H]1[C@@H]2C(=O)O[C@@H](c3ccccc3)[C@@H](c3ccccc3)N2[C@@H](c2ccc(OCCOC(=O)[C@H]3C[C@H]4C(=O)N[C@@H](Cc5ccccc5)C(=O)N4[C@H]3c3cccc(OCCO)c3)cc2)[C@]12C(=O)Nc1ccc(I)cc12`, the composite z-score in assay [1] is 0.893 (inactive); in the assay on XIP peptide (Xip251-270), 0.464. The z-score was -1.65 in assay [2], 0.643 (inactive) in assay [3], 0.27 (inactive) in assay [4] and -0.0401 (inactive) in assay [5].
Take `CC(C)(C)OC(=O)CC[C@]1(C(=O)NCCN2CCOCC2)N=C(c2ccc(OCCCO)cc2)O[C@H]1c1ccccc1N=[N+]=[N-]`: the results for the composite z-score (in assay [1]; in the assay with XIP peptide (Xip251-270)) were 0.716 (inactive) and 0.864, respectively. Also, the z-score in assay [2] was -1.73; in assay [3], -4.1 (inactive); in assay [4], 0.0695 (inactive); in assay [5], 0.234 (inactive).
Take `COc1c(C)cc(-c2cc3c(c(Cc4ccccc4)n2)[Si](C(C)C)(C(C)C)OC3)cc1C`: the values for the composite z-score (in assay [1]; with XIP peptide (Xip251-270)) were -0.337 (inactive) and -0.0392, respectively. The z-score is -2.74 in assay [2], 0.472 (inactive) in assay [3], -0.142 (inactive) in assay [4] and 0.135 (inactive) in assay [5].
For `[N-]=[N+]=Nc1ccccc1C[C@@]1(C(=O)O)N=C(c2ccc(OCCCO)cc2)O[C@@H]1c1ccccc1`, the composite z-score in assay [1] was 0.57 (inactive); with XIP peptide (Xip251-270), 0.707. Moreover, the z-score in assay [2] was -0.188; in assay [3], -5.79 (inactive); in assay [4], 0.167 (inactive); in assay [5], 0.149 (inactive).
As for `C=C(CCCC)/C(=C/C[C@@H](OC(C)=O)c1ccc(CO)o1)c1cc(C(=O)OC)ccc1OC`, the composite z-score is 0.207 (inactive) in assay [1] and 0.778 in the assay on XIP peptide (Xip251-270). In addition, the z-score in assay [2] was -0.597; in assay [3], -4.83 (inactive); in assay [4] it was 0.19 (inactive); in assay [5], 0.471 (inactive).
Take `COc1ccc(NN2C(C(O)c3ccco3)C=CC3C(=O)N(C4CCCCC4)C(=O)C32)cc1` (stereo not given): the composite z-score is 0.902 (inactive) in assay [1] and 0.68 with XIP peptide (Xip251-270). In addition, the z-score was -0.244 in assay [2], -3.76 (inactive) in assay [3], -0.266 (inactive) in assay [4] and -0.504 (inactive) in assay [5].
In the case of `CCOC(=O)[C@H]1C/C=C/C[C@H](C(=O)OCC)C(=O)O[C@H]2[C@@H](OC)O[C@H](CO)[C@@H](OC(=O)Nc3ccc(OC)cc3)[C@@H]2OC1=O`, the composite z-score in assay [1] is 0.568 (inactive); in the assay on XIP peptide (Xip251-270), 0.601. For the same molecule, the z-score is -1.71 in assay [2], -0.589 (inactive) in assay [3], 0.178 (inactive) in assay [4] and 0.395 (inactive) in assay [5].
